# Assay results from publication PMC11062922 (Nature Chemical Biology, 2023).
# Where two headings read alike, the source gives them in different places.
# What was measured:
# Parameters in all cases: species or system human, MV4-11 + K-562 + COLO205 + SK-N-BE2 + OVCAR-8
# CSNK1D = settings: read-out: apparent Kd, n = 1
# PRKACA = settings: read-out: apparent Kd, n = 1
# PRKACB = settings: read-out: apparent Kd, n = 1
# CDK16 = settings: read-out: apparent Kd, n = 1
# CHEK1 = settings: read-out: apparent Kd, compound concentrations: 100 nM and 1000 nM (sheet 'Samples'), n = 1
# MARK3 = settings: read-out: apparent Kd, n = 1
# PRKAG2 = settings: read-out: apparent Kd; compound concentrations: 100 nM and 1000 nM (sheet 'Samples'), CATDS: 1.2141088500549201E-2; n = 1
# RPS6KA4 = settings: read-out: apparent Kd, n = 1
# STK4 = settings: read-out: apparent Kd, n = 1
# MAPK10 = settings: read-out: apparent Kd, n = 1
# MAPK9 = settings: read-out: apparent Kd, n = 1
# EPHA4 = settings: read-out: apparent Kd; compound concentrations: 100 nM and 1000 nM (sheet 'Samples'), CATDS: 2.83796334007482E-2; n = 1
# EPHB2 = settings: read-out: apparent Kd; compound concentrations: 100 nM and 1000 nM (sheet 'Samples'), CATDS: 2.91102387203203E-2; n = 1
# EPHB4 = settings: read-out: apparent Kd; compound concentrations: 100 nM and 1000 nM (sheet 'Samples'), CATDS: 3.3476248277138E-2; n = 1
# TNK2 = settings: read-out: apparent Kd; compound concentrations: 100 nM and 1000 nM (sheet 'Samples'), CATDS: 3.7292246432418498E-2; n = 1
# EPHA5 = settings: read-out: apparent Kd; compound concentrations: 100 nM and 1000 nM (sheet 'Samples'), CATDS: 5.66388945901121E-2; n = 1
# [1] = compound concentrations:100 nM and 1000 nM (sheet 'Samples')
structure (smiles),measurement,setting,value
NCC(NC(=O)c1cc(-c2cn[nH]c2)c(-c2ccnc3[nH]ccc23)s1)c1ccccc1.NCC(NC(=O)c1cc(-c2cn[nH]c2)c(-c2ccnc3[nH]ccc23)s1)c1ccccc1.O=C(O)C(F)(F)F.O=C(O)C(F)(F)F (stereo not drawn) [GSK1325775A],potency estimated from few doses,"CSNK1D; compound concentrations: 100 nM and 1000 nM (sheet 'Samples'), CATDS: 2.89439417277669E-2",2450 nM
same,potency estimated from few doses,"PRKACA; compound concentrations: 100 nM and 1000 nM (sheet 'Samples'), CATDS: 4.90722253933666E-2",503 nM
same,potency estimated from few doses,"PRKACB; compound concentrations: 100 nM and 1000 nM (sheet 'Samples'), CATDS: 4.09510310832654E-2",782 nM
O=C(O)C(F)(F)F.O=c1[nH]ccc2nc(N[C@@H]3CCNC3)nc(Nc3ccc4c(c3)S(=O)(=O)CC4)c12 [GSK2181306A],potency estimated from few doses,"CDK16; compound concentrations: 100 nM and 1000 nM (sheet 'Samples'), CATDS: 1.11902252687631E-2",620 nM
same,potency estimated from few doses,CHEK1; CATDS: 1.0862390298074001E-2,672 nM
same,potency estimated from few doses,"CSNK1D; compound concentrations: 100 nM and 1000 nM (sheet 'Samples'), CATDS: 9.27581508882039E-3",1080 nM
same,potency estimated from few doses,"MARK3; compound concentrations: 100 nM and 1000 nM (sheet 'Samples'), CATDS: 1.24991581563988E-2",470 nM
same,potency estimated from few doses,PRKAG2,504 nM
same,potency estimated from few doses,"RPS6KA4; compound concentrations: 100 nM and 1000 nM (sheet 'Samples'), CATDS: 1.6454900639240402E-2",258 nM
same,potency estimated from few doses,"STK4; compound concentrations: 100 nM and 1000 nM (sheet 'Samples'), CATDS: 2.0109118463760199E-2",175 nM
CCN(CC)Cc1ccc(Nc2nccc(-c3cnn4ncccc34)n2)cc1 [GW780056X],potency estimated from few doses,"CDK16; compound concentrations: 100 nM and 1000 nM (sheet 'Samples'), CATDS: 4.3242463436831802E-2",196 nM
same,potency estimated from few doses,"CSNK1D; compound concentrations: 100 nM and 1000 nM (sheet 'Samples'), CATDS: 9.4015783065552402E-2",47.8 nM
same,potency estimated from few doses,"MAPK10; compound concentrations: 100 nM and 1000 nM (sheet 'Samples'), CATDS: 3.1976328377255003E-2",371 nM
c1ccc(-c2n[nH]cc2Nc2ccnc3ccccc23)nc1 [GW694077X],potency estimated from few doses,"CSNK1D; compound concentrations: 100 nM and 1000 nM (sheet 'Samples'), CATDS: 2.5323353021981399E-2",1390 nM
same,potency estimated from few doses,"MAPK9; compound concentrations: 100 nM and 1000 nM (sheet 'Samples'), CATDS: 2.3391396830632599E-2",1900 nM
CC(C)(CO)CNC(=O)c1ccc2c(c1)/C(=N/Nc1ccc(S(N)(=O)=O)cc1)C(=O)N2 [GW301784X],potency estimated from few doses,CDK16; [1],53 nM
CN[C@H](C#Cc1c(F)ccc2c1/C(=C/c1[nH]ccc1OC)C(=O)N2)CO.Cl [RO0283049-001],potency estimated from few doses,"CDK16; compound concentrations: 100 nM and 1000 nM (sheet 'Samples'), CATDS: 4.8469274935302599E-2",167 nM
same,potency estimated from few doses,"MAPK10; compound concentrations: 100 nM and 1000 nM (sheet 'Samples'), CATDS: 2.5716910898498702E-2",751 nM
same,potency estimated from few doses,"MAPK9; compound concentrations: 100 nM and 1000 nM (sheet 'Samples'), CATDS: 5.4093082413128303E-2",135 nM
same,potency estimated from few doses,"RPS6KA4; compound concentrations: 100 nM and 1000 nM (sheet 'Samples'), CATDS: 3.14855312856318E-2",432 nM
same,potency estimated from few doses,"STK4; compound concentrations: 100 nM and 1000 nM (sheet 'Samples'), CATDS: 2.6680938989094499E-2",674 nM
CN(C)c1ccc2c(c1)/C(=C/Nc1ccc(S(N)(=O)=O)cc1)C(=O)N2 [GW416469X],potency estimated from few doses,"STK4; compound concentrations: 100 nM and 1000 nM (sheet 'Samples'), CATDS: 7.4915408427864094E-2",1510 nM
Cc1occc1-c1nc(N)c(OC[C@@H](N)Cc2c[nH]c3ccccc23)cc1-c1cc2c(C)n[nH]c2cn1 [GSK1660450B],potency estimated from few doses,CSNK1D; [1],452 nM
same,potency estimated from few doses,MARK3; [1],1250 nM
same,potency estimated from few doses,PRKACA; [1],8.55 nM
same,potency estimated from few doses,PRKACB; [1],18.6 nM
same,potency estimated from few doses,STK4; [1],105 nM
CNCC1CCn2c(c(C3=C(c4cn(C)c5ccccc45)C(=O)NC3=O)c3ccccc32)C1 (stereo not drawn) [RO0318676-000],potency estimated from few doses,CHEK1; CATDS: 3.6585074112693398E-2,754 nM
same,potency estimated from few doses,EPHA4,1680 nM
same,potency estimated from few doses,EPHB2,1530 nM
same,potency estimated from few doses,EPHB4,973 nM
same,potency estimated from few doses,TNK2,715 nM
NS(=O)(=O)c1ccc(NC=C2C(=O)Nc3ccc4ncsc4c32)cc1 [GW589933X],potency estimated from few doses,"CDK16; compound concentrations: 100 nM and 1000 nM (sheet 'Samples'), CATDS: 3.8979394521984997E-2",193 nM
same,potency estimated from few doses,"RPS6KA4; compound concentrations: 100 nM and 1000 nM (sheet 'Samples'), CATDS: 2.5851222500782998E-2",479 nM
same,potency estimated from few doses,"STK4; compound concentrations: 100 nM and 1000 nM (sheet 'Samples'), CATDS: 3.75205363662858E-2",208 nM
Cl.Cn1cc(C2=C(c3c4n(c5ccccc35)CCNC4)C(=O)NC2=O)c2ccccc21 [RO0318365-001],potency estimated from few doses,EPHA5,1210 nM
COc1cc[nH]c1/C=C1\C(=O)Nc2ccc(F)c(C#C[C@@H](O)[C@@H](N)[C@@H](C)O)c21 [RO0283120-000],potency estimated from few doses,CDK16; [1],235 nM
same,potency estimated from few doses,MAPK10; [1],654 nM
same,potency estimated from few doses,MAPK9; [1],321 nM
same,potency estimated from few doses,MARK3; [1],528 nM
same,potency estimated from few doses,RPS6KA4; [1],421 nM
same,potency estimated from few doses,STK4; [1],765 nM
NS(=O)(=O)c1ccc(N/C=C2\C(=O)Nc3ccc4ncsc4c32)cc1 [GW297361X],potency estimated from few doses,"CDK16; compound concentrations: 100 nM and 1000 nM (sheet 'Samples'), CATDS: 4.8575287587601497E-2",557 nM
same,potency estimated from few doses,"RPS6KA4; compound concentrations: 100 nM and 1000 nM (sheet 'Samples'), CATDS: 3.5375158245813998E-2",1150 nM
same,potency estimated from few doses,"STK4; compound concentrations: 100 nM and 1000 nM (sheet 'Samples'), CATDS: 4.6410579301478898E-2",611 nM
